Several values for one entry are separate records, joined by “and”; a condition that tells them apart may be missing. Identical values can stand only once. Activity calls are given as the source filed them.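 How the source made its calls, unless noted: active means compounds whose cell count with miR-34 switched on is under 0.7 times the count with it off; inactive means the rest.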
Experiments:
[1] = viability loss with induced miR-34 in A549 – imaging, A549 dox-inducible miR-34, nuclei and caspase counts, primary screen (AID 1347080); conditions: A549 miR-34 inducible, Hoechst nuclei count, 48 h
[2] = MELAS cybrid and Rieske KO viability enhancers – cell-based, MELAS cybrids, Rieske KO mouse fibroblasts, CellTiter-Glo, primary screen (AID 1508586;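 active means mean z-score across replicates of 1.96 or higher in either the MELAS or the Rieske mutant cell line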;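 further: z relative to plate mean and SD of compound and empty wells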); conditions: low glucose
[3] = stronger effect = lower value, cell number ratio, induced over uninduced
[4] = measured here: relative caspase fold change +Dox/-Dox
[5] = measured here: total cells with miR-34 induction, stronger effect = lower value
[6] = measured here: total cells without miR-34 induction
[7] = MELAS cybrid survival, CellTiter-Glo 48 h, stronger effect = higher value
[8] = Rieske KO mouse fibroblast survival, CellTiter-Glo 72 h
Further: test concentration not given here.

SMILES | fold change [1, 3] | fold change [1, 4] | cell count [1, 5] | cell count [1, 6] | z-score [2, 7] | z-score [2, 8]
CCC(CC)(NC(=O)C(C)C)C(=O)NC(CCCN=C(N)N)C(=O)NC1(C(=O)NC(c2ccc(F)cc2)c2ccc(F)cc2)CCCC1 (centres undefined) | 0.936 (inactive) | 0.709 | 9110 | 9730 | -0.415 (inactive) | -0.654
C=C1CCC(O)CC1=CC=C1CCC[C@]2(C)C(C(C)C=CC(C)C(C)C)CC[C@@H]12 (some centres undefined) | 0.949 (inactive) | 0.581 | 7890 | 8320 | -0.149 (inactive) | -0.174
N#Cc1cc(CN2CCC(Nc3ncnc4sc(Cl)cc34)CC2)ccc1F | 0.932 (inactive) | 0.447 | 6280 | 6740 | -0.501 (inactive) | -0.555
CC(C)(C)c1ccc(-c2nc3ccccc3[nH]2)cc1 | 0.982 (inactive) | 0.555 | 8150 | 8300 | -0.625 (inactive) | -3.26
COC1C=CC=C(C)C(=O)NC2=CC(=O)C(NCCN(C)C)=C(CC(C)CC(OC)C(O)C(C)C=C(C)C1OC(N)=O)C2=O (centres undefined) | 1.03 (inactive) | 1.2 | 1450 | 1410 | 2.44 (active) | -2.5
CC(C)(F)CC(NC(c1ccc(-c2ccc(S(C)(=O)=O)cc2)cc1)C(F)(F)F)C(=O)NC1(C#N)CC1 (centres undefined) | 0.826 (inactive) | 0.999 | 7020 | 8500 | -0.379 (inactive) | -0.123
CC(C)(O)C1CC[C@@](C)([C@@H]2C(O)C[C@@]3(C)[C@@H]4CC(OC5OC(CO)C(O)C(O)C5O)[C@H]5C(C)(C)C(OC6OCC(O)C(O)C6O)CC[C@@]56C[C@]46CC[C@]23C)O1 (some centres undefined) | 0.936 (inactive) | 0.796 | 9300 | 9940 | -0.378 (inactive) | 0.478
CCOC(=O)C(CCc1ccccc1)NC1CSC(c2cccs2)CN(CC(=O)O)C1=O (centres undefined) | 1.05 (inactive) | 0.5 | 8260 | 7900 | -0.343 (inactive) | -0.0675
Fc1ccc(C(c2ccc(F)cc2)N2CCN(CC=Cc3ccccc3)CC2)cc1 | 0.899 (inactive) | 0.978 | 7880 | 8760 | -0.335 (inactive) | 0.411
CN1CCc2nc(C(=O)NC3CC(C(=O)N(C)C)CCC3NC(=O)C(=O)Nc3ccc(Cl)cn3)sc2C1 (centres undefined) | 0.965 (inactive) | 0.478 | 8860 | 9180 | -0.402 (inactive) | -0.373
C=C1CC[C@H]2[C@@](C)(CCC(O)[C@@]2(C)CO)C1CC=C1C(=O)OCC1O (some centres undefined) | 0.97 (inactive) | 0.896 | 6090 | 6280 | -0.657 (inactive) | -0.629
CCC1OC(=O)CC(O)C(C)C(OC2OC(C)C(O)C(N(C)C)C2O)C(CCN2CC(C)CC(C)C2)CC(C)C(=O)C=CC(C)=CC1COC1OC(C)C(O)C(OC)C1OC (centres undefined) | 0.924 (inactive) | 0.808 | 8240 | 8920 | -0.194 (inactive) | -0.165
O=C(C=CC=Cc1ccc2c(c1)OCO2)N1CCCCC1 | 1 (inactive) | 0.989 | 9240 | 9240 | -0.417 (inactive) | 0.823
CC1(C)S[C@H]2C(NC(=O)C(NC(=O)N3CCN(S(C)(=O)=O)C3=O)c3ccccc3)C(=O)N2C1C(=O)O (some centres undefined) | 0.882 (inactive) | 0.658 | 7720 | 8750 | -0.292 (inactive) | -0.225
Cc1[nH]nc2ccc(-c3cncc(OCC(N)Cc4ccccc4)c3)cc12 (centres undefined) | 1.1 (inactive) | 0.572 | 1470 | 1330 | 1.05 (inactive) | -3.52
O=C(C=Cc1ccc(O)c(O)c1)OCCc1ccccc1 | 1.02 (inactive) | 0.387 | 7430 | 7300 | -0.587 (inactive) | -2.25
Cc1cn(C2CC(O)C(CO)O2)c(=O)[nH]c1=O (centres undefined) | 0.853 (inactive) | 1.28 | 7950 | 9310 | -0.34 (inactive) | 0.719
CCCC(C)NC(=O)c1ccc(Cl)c(Cl)c1 (centres undefined) | 0.868 (inactive) | 0.485 | 8950 | 10300 | -0.371 (inactive) | 0.701
CCOc1cc(C(CS(C)(=O)=O)N2C(=O)c3cccc(NC(C)=O)c3C2=O)ccc1OC (centres undefined) | 0.919 (inactive) | 0.498 | 8660 | 9420 | -0.371 (inactive) | -0.546
Cc1cnc(NC(=O)Nc2cc(Br)c(C)cc2OCC2CNCCO2)cn1 (centres undefined) | 1.11 (inactive) | 0.742 | 1910 | 1730 | 0.916 (inactive) | -0.0359
C=C[C@@]1(C)CC(=O)[C@@]2(O)[C@@]3(C)C(O)CCC(C)(C)[C@@H]3C(O)C(OC(C)=O)[C@@]2(C)O1 (some centres undefined) | 0.968 (inactive) | 1.19 | 8540 | 8820 | 0.411 (inactive) | -0.394
CC(=O)OCC(=O)[C@]1(O)CC[C@H]2[C@@H]3CCC4=CC(=O)CC[C@]4(C)[C@@H]3C(=O)C[C@@]21C | 0.938 (inactive) | 0.685 | 9630 | 10300 | -0.429 (inactive) | -0.073

SMILES | fold change [1, 3] | fold change [1, 4] | cell count [1, 5] | cell count [1, 6] | z-score [2, 7] | z-score [2, 8]
CCC(=C(CC)c1ccc(O)cc1)c1ccc(O)cc1 | 0.852 (inactive) | 1.22 | 7280 | 8550 | -0.347 (inactive) | 0.452
CNc1nc(-c2ccc3c(N)n[nH]c3c2)cc(N2CC(C(=O)NC3CCCCC3)CCC2C)n1 (centres undefined) | 0.8 (inactive) | 0.791 | 6100 | 7620 | 0.231 (inactive) | -0.229
COC1=CC(=O)CC(C)[C@@]12Oc1c(Cl)c(OC)cc(OC)c1C2=O (some centres undefined) | 0.974 (inactive) | 0.639 | 8290 | 8510 | -0.169 (inactive) | -0.138
O=C(c1ccc(F)cc1)N1CCCC(c2nc(-c3ccc(F)cc3)no2)C1 (centres undefined) | 0.877 (inactive) | 0.718 | 8270 | 9420 | -0.287 (inactive) | -0.496
CC1C[C@H]2[C@@H]3CCC4=CC(=O)C=C[C@]4(C)[C@]3(F)C(O)C[C@]2(C)[C@]1(O)C(=O)CO (some centres undefined) | 0.886 (inactive) and 0.91 (inactive) | 0.577 and 0.802 | 5440 and 5070 | 6140 and 5570 | -0.338 (inactive) and -0.534 (inactive) | 0.031 and -0.0341
CC(C)N(CCCNC(=O)Nc1ccc(C(C)(C)C)cc1)CC1OC(n2ccc3c(N)ncnc32)C(O)C1O (centres undefined) | 0.885 (inactive) | 0.359 | 8440 | 9540 | -0.287 (inactive) | 0.555
CCC[C@@H]1OC2C[C@H]3[C@@H]4CCC5=CC(=O)C=C[C@]5(C)[C@@H]4C(O)C[C@]3(C)[C@@]2(C(=O)CO)O1 (some centres undefined) | 1.01 (inactive) | 0.72 | 3350 | 3330 | -0.541 (inactive) | -0.57
C#C[C@@]1(OC(C)=O)CC[C@H]2[C@@H]3CCC4=CC(OC(C)=O)CC[C@@H]4[C@@H]3CC[C@@]21C (some centres undefined) | 0.978 (inactive) | 0.478 | 8080 | 8260 | -0.279 (inactive) | -0.148
Cc1cc(C)nc(NS(=O)(=O)c2ccc(NC(=S)NC(=O)COc3ccc(Br)cc3Cl)cc2)n1 | 0.955 (inactive) | 1.42 | 7550 | 7900 | -0.302 (inactive) | -3.08
Oc1ccc(OC2CCCCO2)cc1 (centres undefined) | 0.945 (inactive) | 0.827 | 7580 | 8020 | -0.229 (inactive) | -0.263
Cc1cc(Nc2ccc(NC(=O)c3ccc(Nc4ccnc5ccccc45)cc3)cc2)nc(N)n1 | 0.978 (inactive) | 0.411 | 6080 | 6210 | -0.384 (inactive) | -1.35
CC(C)c1nc(N(C)S(C)(=O)=O)nc(-c2ccc(F)cc2)c1C=CC(O)CC(O)CC(=O)O (centres undefined) | 0.92 (inactive) | 0.647 | 8010 | 8710 | 0.606 (inactive) | -0.0253
CC(=Cc1ccc(C(=O)O)cc1)c1ccc2c(c1)C(C)(C)CCC2(C)C | 0.986 (inactive) | 0.781 | 8250 | 8370 | -0.023 (inactive) | -0.2
CCCCC(F)(F)C(=O)CCC1C(O)CC(=O)C1CCCCCCC(=O)O (centres undefined) | 0.926 (inactive) | 0.726 | 8100 | 8740 | 0.0399 (inactive) | -0.0235
O=C(O)CCCCC1SC[C@@H]2NC(=O)N[C@H]12 (some centres undefined) | 0.883 (inactive) | 0.431 | 8160 | 9250 | -0.0238 (inactive) | -0.137
O=C(NCc1ccc(Oc2ccccc2)cc1)c1nc(-c2cc(Br)c(O)c(Br)c2)no1 | 0.903 (inactive) | 0.842 | 7380 | 8170 | -0.2 (inactive) | -0.275
CC1(C)S[C@H]2C(NC(=O)C(N)c3ccccc3)C(=O)N2C1C(=O)O (some centres undefined) | 0.913 (inactive) | 0.727 | 8130 | 8910 | -0.295 (inactive) | -0.19
CC(C)(C)c1cc(C=C(C#N)C(N)=S)cc(C(C)(C)C)c1O | 0.89 (inactive) | 0.706 | 3790 | 4260 | -0.383 (inactive) | -0.375
CC1(C)C=C(CN2CC(=Cc3ccc(F)cc3)C(=O)C(=Cc3ccc(F)cc3)C2)C(C)(C)N1O | 0.876 (inactive) | 0.446 | 6830 | 7800 | -0.493 (inactive) | -2.15
CCC(NC(=O)C(C)NC)C(=O)N1CC(O)CC1Cc1c(-c2[nH]c3cc(F)ccc3c2CC2CC(O)CN2C(=O)C(CC)NC(=O)C(C)NC)[nH]c2cc(F)ccc12 (centres undefined) | 0.946 (inactive) | 0.86 | 9020 | 9540 | -0.425 (inactive) | -0.265
OCCOc1ccc(C(=C(CCCl)c2ccccc2)c2ccccc2)cc1 | 0.979 (inactive) | 0.793 | 9190 | 9380 | -0.333 (inactive) | -0.092
CS(=O)(=O)c1ccc(C(O)C(CF)NC(=O)C(Cl)Cl)cc1 (centres undefined) | 0.937 (inactive) | 0.642 | 8270 | 8820 | 0.0143 (inactive) | -0.0314

Reference: PubChem BioAssay
